Assay outcomes (PubChem BioAssay)
PI5P4K alpha inh: inhibitors of human PI5P4K alpha. hit rate 1.2% among 330,000. P48426. AID 652105. max response, %. PI5P4Kalpha enzyme, ADP-Glo luminescence, 60 min; active compounds read low; active means max response of -50% or lower; inconclusive means between -30% and -50%; inactive means -30% or higher; further: value at the top dose of about 77 µM; on the % scale 0 is the no-effect control and ±100 the full control effect
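Controls without substrate or without enzyme flank wells where PI5P4Kalpha converts substrate using 5 microM ATP (final). Incubation lasts 60 minutes at room temperature; ADP formed is read by ADP-Glo luminescence.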
HP1b chromo inh: inhibitors of HP1-beta chromodomain binding to methylated histone tails; P83916; AlphaScreen HP1-beta / biotin-H3K9me3 peptide binding; Potency, µM (doses to about 114 µM), for inactives: top-dose activity change, negative = inhibition, actives largely listed as inhibitors; hit rate 0.56% among 390,000; AID 540317; further: potency means the concentration at half of the fitted maximal effect; nearly all actives have a fitted effect of over 70% in size
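HP1-beta protein (50 nM final) preincubated 30 min at room temperature with biotinylated H3(1-18)K9me3 peptide (50 nM) in PBS pH 7.4, 0.01% Tween-20, then compound added for 30 min. AlphaScreen streptavidin donor/nickel chelate acceptor beads (10 ug/mL final), 30 min dark, luminescence read.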
BAZ2B block: BAZ2B (human) inhibition | AlphaScreen BAZ2B-H3K14Ac peptide displacement | Q9UIF8 | hit rate 4.4% among 360,000 | Potency, µM (top dose mostly 114 µM), inactives show at the top dose activity change, negative = inhibition, most hits filed as inhibitors; further: potency means the concentration at half of the fitted maximal effect; on the % scale 0 is the no-effect control and ±100 the full control effect; nearly all actives have a fitted effect of over 60% in size
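BAZ2B 50 nM plus b-H3(5-23)K14Ac 50 nM, PBS pH 7.4/0.01% Tween-20, 30 min RT; compound added (max 110 uM), 30 min RT; streptavidin donor/Ni-chelate acceptor beads 10 ug/mL final, 20 min dark; AlphaScreen read.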
L3MBTL1 inh: inhibitors of human L3MBTL1 | Q9Y468 | AlphaScreen L3MBTL1–H3K9me1 peptide binding | Potency, µM (series often up to 57.1 µM), for the others: at the top dose activity, negative = inhibition, actives largely listed as inhibitors | hit rate 0.66% among 230,000 | AID 485360; further: potency means the concentration at half of the fitted maximal effect; on the % scale 0 is the no-effect control and ±100 the full control effect; nearly all actives have a fitted effect of over 60% in size
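AlphaScreen proximity signal between nickel-chelate acceptor and streptavidin donor beads (final 10 ug/mL) reports binding of 50 nM L3MBTL1 to 75 nM biotin-H3 K9me1 peptide; complex incubated with compounds 30 min at room temperature; cefsulodin titration as control.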
G9a block: G9a (human) methyltransferase inhibition | G9a H3K9 monomethylation, AlphaScreen, 2 h | Q96KQ7 | AID 504332 | Potency, µM (highest dose often 102 µM), inactives show at the top dose activity, negative = inhibition, most hits filed as inhibitors | hit rate 8.8% among 350,000; further: potency means the concentration at half of the fitted maximal effect; on the % scale 0 is the no-effect control and ±100 the full control effect; nearly all actives have a fitted effect of over 75% in size
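Enzyme 20 nM + cpd, 15 min RT; add b-H3K9 pep 500 nM / SAM 20 uM; 2 h RT; anti-H3K9me1 Ab 0.5 ug/mL + SA donor / anti-rabbit acceptor beads 20 ug/mL each, 10 min; AlphaScreen read.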
JMJD2A Tudor inh: blocks the human JMJD2A Tudor domain; O75164; AlphaScreen JMJD2A-Tudor / H3K4me3 peptide binding; Potency, µM (titrated, usually from 114 µM), for the others: at the highest dose activity change, negative = inhibition, usual class: inhibitors; hit rate 4.4% among 390,000; further: potency means the concentration at half of the fitted maximal effect; on the % scale 0 is the no-effect control and ±100 the full control effect; nearly all actives have a fitted effect of over 50% in size
* hit, by the source's call; ? = inconclusive; · = no result given; [ ] = dose if it differs, or a comment. A selection: hits, their analogues and other compounds. The true share with any hit is near 11%. Unless noted, the call rests on the fitted dose curve; in most records, active means well fitted inhibition curve with a large enough effect; inconclusive means small, poorly fitted or top-dose-only effect; inactive means no such curve, though single readings can be large or run the other way.

SMILES	PI5P4K alpha inh	HP1b chromo inh	BAZ2B block	L3MBTL1 inh	G9a block	JMJD2A Tudor inh
c1ccc(CSc2ccc(-c3cccs3)nn2)nc1	0	27%	-7%	17%	16µM*	2%
Cc1ccc(C)c(-n2c(-c3csc(C)c3)n[nH]c2=S)c1	·	-1%	-29%	·	0.28µM*	22µM*
O=C1/C(=C\c2ccco2)NC(=S)N1c1ccccc1	?	?	-5%	7%	·	56µM*
CCOc1ccc2c(c1)c(=O)c(C(=O)c1ccc3c(c1)OCO3)cn2Cc1cccc(F)c1	·	28%	-19%[57.1 µM]	·	4%[59 µM]	-7%
Cc1ccc(S(=O)(=O)Nc2ccc3nc(-c4cccc(Cl)c4)oc3c2)cc1	·	21%	-9%	·	5%[59 µM]	-23%
N#Cc1ccc(CN2CCC3(CC2)CCN(S(=O)(=O)c2ccccc2)CC3)cc1	·	·	·	·	7%[12.7 µM]	·
C[C@@H]1C[C@@H]([C@@H](C)CC2CC(=O)NC(=O)C2)C(=O)[C@@H](C)C1	·	·	·	·	20%[59 µM]	·
Cc1cc(C)c2c(=O)n(CC(=O)Nc3ccc(Cl)cc3)sc2n1	-64*	7.9µM*	40µM*	·	0.089µM*	1.1µM*
FC(F)(F)c1ccccc1-c1nccc(-n2ccnc2)n1	·	·	·	·	-10%[0.501 µM]	·
COc1ccc(NCCC(O)c2ccc(Cl)cc2)cc1 (stereo not given)	4	?	45µM*	·	?	56µM*
COc1ccc(N2CCN(C(CNC(=O)C(=O)NCc3cccs3)c3ccco3)CC2)cc1 (stereo not given)	3	-1%	?	-4%	40µM*	-8%[11.4 µM]
Cc1ccc(Cl)c(OCC(=O)Nc2sc(C)c(C)c2C#N)c1	-2	4%	-3%	1%	45µM*	-22%
CCc1ccccc1NC(=O)CSc1ncccc1C(=O)O	·	36%	-7%	·	-11%[59 µM]	-14%
C[C@@H](O)C1NC(=O)[C@H](CCCCN)NC(=O)c2cc([N+](=O)[O-])cc(F)c2NCCCC[C@@H](C(N)=O)NC1=O (stereo not given in full)	1	18%	-27%	11%	?	-24%
N#Cc1ccccc1OC1=NS(=O)(=O)c2ccccc21	·	·	·	·	·	-18%
Cc1ccc(-n2nc(C)c3c(C)cc(=O)n(CC(=O)Nc4cccc(C)c4C)c32)cc1	·	-7%	-4%	·	12%[59 µM]	-15%
COC(=O)c1c(NC(=S)NNC(=O)c2ccc(Cl)s2)sc(C(=O)N(C)C)c1C	?	-6%	-17%	·	28µM*	-19%
COc1cc(/C=C2\SC(=O)N(c3ccccc3Cl)C2=O)cc([N+](=O)[O-])c1O	-53*	?	25µM*	?	11µM*	35µM*
COc1cccc(NC(=O)c2c(-c3ccc(C)cc3)nnc3ccccc23)c1	·	39%	-4%	·	-2%[59 µM]	0%
CN(CC(O)CN)CC(O)CN1CCCCC1 (stereo not given)	·	29%	-8%	·	3.5µM*	-22%
O=C(NC(=S)NCCc1ccccc1)c1ccccc1	·	16%	-7%	-3%	-6%[2.33 µM]	-16%
COc1ccccc1-c1nnc2n1N=C(C(C)(C)C)CS2	1	19%	0%	·	-10%[12.7 µM]	-3%
Cc1ccc(-c2csc(N3CCN(CCCn4c(C(F)(F)F)nc5ccccc54)CC3)n2)cc1	27	-4%	-38%	-9%	45µM*	-34%
CCc1c(C)nc2nc(-c3ccccc3)nn2c1NCc1ccc(C)cc1	·	10%	-21%	·	-8%[59 µM]	-31%
CC(=O)Nc1c(C(=O)Nc2cccc(C)c2)nnn1-c1ccc(C)cc1	·	53%	2%	·	6%[59 µM]	-23%
SMILES	PI5P4K alpha inh	HP1b chromo inh	BAZ2B block	L3MBTL1 inh	G9a block	JMJD2A Tudor inh
CCOc1ccc(Br)cc1C1C(C(=O)OC)=C(C)NC2=C1C(=O)c1ccccc12 (stereo not given)	·	?	22µM*	·	?	25µM*
CN(C)S(=O)(=O)c1cccc(N=C2NN=C(c3ccccc3)CS2)c1	-18	?	-5%	?	35µM*	-34%
COc1ccccc1N1C(=O)C2ON(c3ccccc3)C(c3ccc(N(C)C)cc3)C2C1=O (stereo not given)	·	·	35µM*	-19%	8.9µM*	·
NNC(=O)C(=O)NCCCN1CCOCC1	-1	15%	-29%	0%	56µM*	?
Fc1cccc(CN2CCSCC2)c1	-1	?	50µM*	0%	25µM*	20µM*
O=c1cc(-c2ccccc2)n2c(SCc3ccccc3Cl)nnc2[nH]1	·	40%	1%	·	-41%[59 µM]	-10%
Cc1cccc(CNC(=O)Cc2csc3ccccc23)c1	·	45%	11%	·	9%[59 µM]	-5%
Cc1ccc(-c2nc(C=Nc3ccccc3)c(O)o2)cc1	3	22%	15%	·	-8%	-14%
COc1ccc(NC(=O)C2CCCN(C(=O)c3cnn(-c4ccccc4)c3-n3cccc3)C2)cc1 (stereo not given)	·	10%	-12%	·	4%[59 µM]	-24%
Cc1ccc(NC(=O)CN(C)S(=O)(=O)c2ccc3[nH]c4c(c3c2)CCCC4)c(Cl)c1	·	6%	-30%	·	11µM*	?
N#Cc1c2n(c(=S)n(-c3ccccc3)c1=O)CCCCC2	2	73%	-15%	3%	-3%	-10%
COc1cc(/C=C2/C(=O)NN(c3ccc(Cl)cc3)C2=O)cc(Br)c1O	?	?	45µM*	-24%	·	40µM*
N#Cc1c(-n2ncnc2-c2ccc(F)cc2)sc2c1CCCCC2	·	?	7.1µM*	·	?	?
COc1cccc(NS(=O)(=O)c2ccc3c(c2)CCN3C(C)=O)c1	1	28%	-1%	·	46%	-5%
O=[N+]([O-])c1ccc(S(=O)Cc2ccccc2)c([N+](=O)[O-])c1 (stereo not given)	0	-14%	·	·	·	?
C=CCNc1nc(C(=O)OCC(=O)Nc2cccc(SC)c2)cs1	-4	1%	79µM*	-12%	56µM*	?
CC(C)c1ccc(NC2CCCN(C(=O)c3ccc4nccnc4c3)C2)cc1 (stereo not given)	5	13%	-26%	·	79µM*	-25%
COc1ccccc1CNC(=O)c1c(O)nc2c(C)cccn2c1=O	·	-7%	-1%	·	-1%[59 µM]	-17%
O=c1c2[nH]c3ccccc3c2ncn1CCN1CCNCC1	5	35%	-20%	·	?	-5%
